Among all 310,000 compounds or so, about 14,000 (4.5%) showed an effect of 50% or more. Effects have a minus sign here. The list comes from a sample in which strong results are over-represented; it also holds similar structures and randomly drawn compounds.
Target: human ether-à-go-go-related gene (hERG) potassium channel (human, UniProt Q12809)
Experiment: primary screen, population patch clamp on CHO cells stably expressing hERG; higher = less effect of the substance
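Further: peak tail current of the secondary pulse compared with the same well before compound.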

Chain of human ether-à-go-go-related gene (hERG) potassium channel (Q12809 whole entry, looked up): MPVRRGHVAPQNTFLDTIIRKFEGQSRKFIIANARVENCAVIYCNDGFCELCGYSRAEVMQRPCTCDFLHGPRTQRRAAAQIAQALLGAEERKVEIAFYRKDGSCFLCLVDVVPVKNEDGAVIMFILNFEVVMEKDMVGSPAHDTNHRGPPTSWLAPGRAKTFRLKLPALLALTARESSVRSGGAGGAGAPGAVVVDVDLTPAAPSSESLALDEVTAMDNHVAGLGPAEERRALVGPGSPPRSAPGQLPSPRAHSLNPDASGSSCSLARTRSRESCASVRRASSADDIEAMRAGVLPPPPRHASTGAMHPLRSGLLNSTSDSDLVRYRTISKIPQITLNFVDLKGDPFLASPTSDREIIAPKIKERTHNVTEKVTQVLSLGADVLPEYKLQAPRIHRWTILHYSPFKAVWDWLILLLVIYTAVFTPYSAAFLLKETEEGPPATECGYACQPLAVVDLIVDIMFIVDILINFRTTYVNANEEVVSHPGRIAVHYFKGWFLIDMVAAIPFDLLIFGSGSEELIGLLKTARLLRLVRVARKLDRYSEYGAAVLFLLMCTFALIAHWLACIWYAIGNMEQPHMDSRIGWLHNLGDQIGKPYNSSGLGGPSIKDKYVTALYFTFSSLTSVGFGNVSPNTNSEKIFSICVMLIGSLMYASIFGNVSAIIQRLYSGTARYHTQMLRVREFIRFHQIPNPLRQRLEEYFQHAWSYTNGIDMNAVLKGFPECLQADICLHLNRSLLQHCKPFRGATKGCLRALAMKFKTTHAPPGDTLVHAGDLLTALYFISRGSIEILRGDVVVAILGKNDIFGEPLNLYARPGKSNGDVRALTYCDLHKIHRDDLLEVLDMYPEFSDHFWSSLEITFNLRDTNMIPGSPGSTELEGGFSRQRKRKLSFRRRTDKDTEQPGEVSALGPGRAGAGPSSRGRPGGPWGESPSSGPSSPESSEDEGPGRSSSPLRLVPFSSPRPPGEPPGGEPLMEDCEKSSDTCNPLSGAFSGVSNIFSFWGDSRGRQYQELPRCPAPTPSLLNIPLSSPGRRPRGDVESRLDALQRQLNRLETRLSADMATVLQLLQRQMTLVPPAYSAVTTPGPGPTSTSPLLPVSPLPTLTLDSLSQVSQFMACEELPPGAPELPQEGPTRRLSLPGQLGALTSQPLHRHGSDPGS

Structure (SMILES) | hERG current change (%, negative = inhibition) at 10uM
COc1ccc(CNc2nc3ccccc3n2CCN2CCCCC2)c(OC)c1 | -84.4%
Nc1c(C(=O)NCc2ccc3c(c2)OCO3)c2nc3ccccc3nc2n1CCCN1CCOCC1 | 1.46%
CNC(=S)N1CCN(c2ccccc2OC)CC1 | 7.94%
NC(=O)CSc1nc2sc(-c3ccccc3)cc2c(=O)n1N | 11%
CS(=O)(=O)N1CCN(c2ccccc2NC(=O)c2cc(Br)ccc2Cl)CC1 | -30.3%
Cl.NC(N)=NC(N)=Nc1ccc(SC(F)(F)F)cc1 | -21.3%
CCCn1c(C2CC(=O)N(c3ccc(C)cc3)C2)nc2ccccc21 (stereo not shown) | -52.9%
C#CCSc1nnnn1-c1cccc(Cl)c1 | -9.19%
O=C(NCc1ccccn1)C1CCN(S(=O)(=O)c2cccs2)CC1 | -15.8%
CCc1noc(C)c1C(=O)Nc1ccc(C)c(S(=O)(=O)N2CCCCCC2)c1 | -45.6%
Cc1ccc(C)c(NC(=O)c2ccc3c(=O)n4c(nc3c2)CCC4)c1 | -25.9%
COc1ccccc1N1CCN(CCCNC(=O)C2CCCN(c3ncnc4c3nc3n4CCCCC3)C2)CC1 (stereo not shown) | -40.3%
COc1ccc(N2C(=O)C3CCCN3C2c2cc(OC)c(OC)cc2OC)cc1 (stereo not shown) | -4.23%
O=C(c1noc2c1CCCC2)N1CCCC(N2CCN(c3ccccc3F)CC2)C1 (stereo not shown) | -28%
COc1ccc(CNC(=O)CCc2nc3cc(S(=O)(=O)N(C)C)ccc3n2C)cc1OC | 14.3%
CCN(CC(=O)Nc1ccc(N2CCOCC2)cc1)C(=O)Cc1ccccc1 | 3.76%
Cc1ccc(S(=O)(=O)NC2=NCN(CCN3CCOCC3)CN2)cc1 | 8.55%
O=C(COc1ccc2ccccc2c1)Nc1ccc2c3c(cccc13)CC2 | 3.91%
S=c1[nH]nc(-c2ccco2)n1/N=C/C=C/c1ccco1 | 13.7%
CC1CN(C(=S)Nc2ccc(SC(F)F)cc2)CC(C)O1 (stereo not shown) | -27.6%
Cc1cccc(/C=N/N2CCN(c3ccccc3)CC2)c1 | -4.38%
Cc1ccc(CC(=O)NCc2ccc3c(c2)OCO3)cc1 | 2.24%

Structure (SMILES) | hERG current change (%, negative = inhibition) at 10uM
O=C(N/N=C/c1cn[nH]c1-c1ccc(Cl)cc1)c1ccc([N+](=O)[O-])cc1 | -51.5%
CC(C)(C)OC(=O)N1CCOCCOCCN(C(=O)OC(C)(C)C)CCOCCOCC1 | 7%
Cn1c(=O)cc(SCC(=O)NCCCN2CCOCC2)c2ccc(Cl)cc21 | -3.15%
CCc1ccc(S(=O)(=O)NCCc2cn3ccc(C)cc3n2)s1 | -54.2%
CCOC(=O)c1c(NC(=O)CSc2nncn2C)sc(C)c1C | -4.02%
COCCn1nnnc1C(c1ccc(Cl)cc1)N1CCSCC1.Cl (stereo not shown) | -51.9%
Cc1ccc(C)c(NC(=O)CN(C)C(=O)c2cccc(S(=O)(=O)N3CCN(Cc4ccccc4)CC3)c2)c1 | 9.47%
O=C(Nc1nnc(C2=COCCO2)o1)c1ccc(S(=O)(=O)N2CCCC2)cc1 | 17.2%
CC(=O)C(Sc1ccc2nnc(-c3cccnc3)n2n1)C(C)=O | -2.29%
CCOC(=O)c1[nH]c(C)c(C(=O)N2CCc3c([nH]c4ccccc34)C2c2ccccn2)c1C (stereo not shown) | -0.347%
O=[N+]([O-])c1cc(/C=N\Nc2ccccn2)ccc1Cl | 18.4%
Cc1ccc(OCCCCNC2CCCCC2)c(C)c1.O=C(O)C(=O)O | -42.8%
O=C(CN1CCN(c2ccccc2)CC1)Nc1ccc(Oc2ccccc2)cc1 | 15.6%
Fc1ccc(CNC2CCN(Cc3ccccc3)CC2)cc1 | -65.3%
CC(=O)C1=C(O)C(=O)N(c2ccc(Br)cn2)C1c1ccccc1[N+](=O)[O-] (stereo not shown) | 20.2%
CC1CCCC(NCC(O)COC(c2ccc(F)cc2)c2ccc(F)cc2)C1C (stereo not shown) | -71.6%
COc1ccc(S(=O)(=O)N2CCOCC2)cc1NC(=O)CSc1ncnc2ccccc12 | -50.4%
COc1ccc(CNC(=O)CN2CCC(n3nnc4cc(F)ccc43)CC2)cc1 | -68%
CC(C)CCN1CC(C(=O)N2CCN(c3ccc(F)cc3)CC2)CC1=O (stereo not shown) | -25.4%
N#Cc1ccccc1S(=O)(=O)N1CCN(CC(=O)Nc2ccccc2C(=O)NC2CC2)CC1 | -66.5%
COc1ccc(-c2csc(NC(=O)c3cc(=O)c4ccccc4o3)n2)cc1OC | 4.58%
CCOC(=O)c1oc2cc(O)c(CC)cc2c(=O)c1-c1cscn1 | 2.56%

Structure (SMILES) | hERG current change (%, negative = inhibition) at 10uM
O=C(CCc1nnc2ccc(NCc3ccco3)nn12)Nc1ccc(F)cc1F | -4.76%
O=C(O)/C=C/c1cn(-c2ccccc2)nc1-c1ccccc1 | 3.71%
Cc1sc(NC(=O)C2=COCCO2)nc1-c1ccc(F)cc1 | 15.5%
COc1ccc(/C=N/n2cnc3c([nH]c4ccc(F)cc43)c2=O)cc1CN1CCCC1 | -68%
CC(=O)N1CCN(c2ccc(NC(=O)c3ccccc3C)cc2)CC1 | -0.597%
Cc1cc(C)n(CC(O)CN(c2cccc([N+](=O)[O-])c2)S(=O)(=O)c2ccccc2)n1 (stereo not shown) | 7.08%
CCCN(CC1CC1)C(=O)COC(=O)c1oc2ccc(OCC)cc2c1C | -27.8%
CCNC(=O)NC(=O)COC(=O)CCc1nc(=O)c2ccccc2n1C | 4.87%
CCOc1ccc(Cl)cc1S(=O)(=O)N1CCCC1 | -6.06%
Cc1c(C(=O)Nc2c(F)cccc2F)sc2ncn(CC(=O)N3CCCCC3)c(=O)c12 | 3.98%
CCCOc1ccc(NC(=O)CC2C(=O)OCC3CCCCN32)cc1 (stereo not shown) | -4.12%
COc1ccccc1C(=O)NC(CCSC)C(=O)NNC(=O)C(C)Oc1ccccc1F (stereo not shown) | 0.592%
CCOC(=O)c1[nH]c2ccc(OC)cc2c1N=CN(C)C | -7.13%
Cc1cccc(NC(=S)N(CCCN2CCCC2)Cc2cccn2Cc2ccc(Cl)cc2)c1 | -71.8%
CCCCCOc1ccc(Cn2ccnc2)cc1[N+](=O)[O-].Cl | -45.4%
Cc1ccc(Cc2nnc3n(-c4cccc(C)c4)nc(C(=O)c4ccccc4)n3c2=O)cc1 | -3.85%
Cl.O=C1c2cccc3c2[C@H](CCC3)CN1[C@@H]1CN2CCC1CC2 | -46.2%
COc1ccc(Cn2nnnc2C(c2cc3cc(C)cc(C)c3[nH]c2=O)N2CCOCC2)cc1 (stereo not shown) | -58.2%
Cc1cc(C)n2c(Br)c(CSc3nc4ccccc4o3)nc2n1 | -63.9%
Cc1ccc(C(=O)Nc2cccc(S(=O)(=O)N3CCOCC3)c2)cc1[N+](=O)[O-] | 24.5%
COc1ccc([N+](=O)[O-])cc1N/C(=N/S(=O)(=O)c1ccccc1)c1ccccc1 | -57.8%
Cc1csc(NC(=O)C(C)Oc2ccc(Cl)cc2C)n1 (stereo not shown) | -21%

Structure (SMILES) | hERG current change (%, negative = inhibition) at 10uM
CCOc1ccc2oc(C(=O)N3CCN(Cc4ccccc4)CC3)c(C)c2c1 | -18.4%
Cc1cnc(CN2CCCC(C(=O)c3ccc4c5c(cccc35)CC4)C2)[nH]1 (stereo not shown) | -31.7%
CN(CC1COc2ccccc2O1)C(=O)c1ccc(Cl)c(S(=O)(=O)N2CCCCCC2)c1 (stereo not shown) | -25.8%
O=C(Cc1ccc(Cl)cc1Cl)NCC1(N2CCOCC2)CCCCC1 | 5.44%
CS(=O)(=O)N1CCC(C(=O)Nc2ccc3c(c2)OCO3)CC1 | -7.81%
CCOc1ccc(CCNC(=O)CSc2cc(=O)n(C)c3cc(Cl)ccc23)cc1OCC | -3.7%
CCOC(=O)N1CCN(CCC(=O)c2ccc(Cl)cc2)CC1.Cl | -40.9%
CN(CC1CCCN(CCc2ccc(Cl)cc2)C1)C(=O)c1ccoc1 (stereo not shown) | -85.7%
Cc1ccccc1NC(=O)Cc1nc(COC(=O)c2cccc(O)c2)cs1 | -17.7%
CCOc1ccc(/C=C2\SC(=S)N(N3C(=O)C4CC4C3=O)C2=O)cc1 (stereo not shown) | 15.4%
COc1ccccc1OC(=O)c1ccc(SC)cc1OC | -24%
Cc1ccc(S(=O)(=O)N2CCOCC2)cc1C(=O)OCCOc1cccc(Cl)c1 | -9.45%
COc1cc(C2c3c(oc4c(C)cc(C)cc4c3=O)C(=O)N2Cc2cccnc2)ccc1O (stereo not shown) | 5.03%
CN(C)CCCNC(=O)/C(=C\c1ccc(-c2cccc([N+](=O)[O-])c2)o1)NC(=O)c1ccccc1 | -81.2%
NS(=O)(=O)c1ccc(CCNC(=O)CN2CCN(c3ccc(F)cc3)CC2)cc1 | -18.7%
O=S1(=O)CCOC[C@H](Cc2ccccc2)N1Cc1ccccc1 | -37.8%
CC(=O)c1cc(CN2CCC(n3nccc3NC(=O)c3ccccc3)CC2)cs1 | -10.9%
COCCn1nnnc1C(c1cccs1)N1CCCC(C)C1.Cl (stereo not shown) | 17.9%
O=C(O)CC1(CC(=O)NCc2cc(F)cc3c2OCOC3)CCCCC1 | 6.25%
Cc1cccc(NC(=O)c2ccc([N+](=O)[O-])cc2Cl)n1 | -22.8%
Cc1ccc2nc(-c3cccc(Br)c3)cc(C(=O)NC3CC3)c2c1 | 13.7%
COc1ccc(CCNC(=O)C2CCN(C(=O)c3ccc(Cl)cc3)CC2)cc1 | -12.8%

Reference: paper PMC4336329 (PLoS ONE, 2015)
